PubChem BioAssay (EPA / NIEHS)
Calls of active or inactive are those of the source. Rule for the calls: active = hit-call score of the fitted dose curve at least 0.9, where 1 is the maximum; inactive = score below 0.9.

Assays:
Conditions in all cases: mRNA level, 48 h; actives raise or lower the signal
[1] = read-out: Lipoprotein lipase (LPL), LPL (gene 4023); experiment: LTEA_HepaRG_LPL: Life Technologies and Expression Analysis (LTEA) Assay for Lipoprotein lipase (LPL) using HepaRG (AID 2283515)
Procedure, shortened: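 Read-out is LPL transcript level by qRT-PCR, normalized to three housekeeping genes and fitted bidirectionally against the DMSO control. Human HepaRG cells received chemicals for 48 h at up to 100 uM.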

[2] = read-out: MicroRNA 122 (MIR122), gene 406906; experiment: LTEA_HepaRG_MIR122: Life Technologies and Expression Analysis (LTEA) Assay for MicroRNA 122 (MIR122) using HepaRG (AID 2283516); note: the transcript read is the microRNA miR-122
Procedure, shortened: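 HepaRG plated 48 h, switched to serum-free induction medium, then treated in duplicate for 48 h (100 uM top, half-log steps, 0.5% DMSO vehicle). RNA isolated, qRT-PCR performed, concentration-response fitted both directions relative to DMSO.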

[3] = read-out: matrix metalloproteinase-10 (MMP10), MMP10 (gene 4319); experiment: LTEA_HepaRG_MMP10: Life Technologies and Expression Analysis (LTEA) Assay for matrix metalloproteinase-10 (MMP10) using HepaRG (AID 2283517)
Procedure, shortened: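 Gain or loss of MMP10 mRNA is fitted relative to the 0.5% DMSO vehicle. The human hepatic line HepaRG receives a 48-hour serum-free exposure, in duplicate, with a maximum concentration of 100 uM.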

MYC, MYC (gene 4609) = experiment: LTEA_HepaRG_MYC: Life Technologies and Expression Analysis (LTEA) Assay for MYC using HepaRG (AID 2283518)
Procedure, shortened: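 Expression changes were scored by TaqMan qRT-PCR with ACTB, GAPDH and POLR2A normalization. Cultures in serum-free induction medium received duplicate 8-point concentration series, highest 100 uM, for 48 h; DMSO (0.5%) served as baseline.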

[4] = read-out: matrix metalloproteinase-3 (MMP3), MMP3 (gene 4314); experiment: LTEA_HepaRG_MMP3: Life Technologies and Expression Analysis (LTEA) Assay for matrix metalloproteinase-3 (MMP3) using HepaRG (AID 2283519)
Procedure, shortened: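 HepaRG, human; 48 h dosing, 8 conc. (max 100 uM, half-log), duplicate, 0.5% DMSO. Readout: MMP3 transcript by Fluidigm TaqMan qRT-PCR, ACTB/GAPDH/POLR2A-normalised. Gain or loss fitted vs DMSO.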

[5] = read-out: Paternally Expressed 10 (PEG10), PEG10 (gene 23089); experiment: LTEA_HepaRG_PEG10: Life Technologies and Expression Analysis (LTEA) Assay for Paternally Expressed 10 (PEG10) using HepaRG (AID 2283520)
Procedure, shortened: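 HepaRG, 48 h post-plating → serum-free induction medium → 48 h chemical exposure (duplicate, 8-pt, max 100 uM, half-log, 0.5% DMSO) → lysis in RLT → TaqMan qRT-PCR for PEG10, ACTB/GAPDH/POLR2A normalisation.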

[6] = read-out: Phosphatase and tensin (PTEN), PTEN (gene 5728); experiment: LTEA_HepaRG_PTEN: Life Technologies and Expression Analysis (LTEA) Assay for Phosphatase and tensin (PTEN) using HepaRG (AID 2283523)
Procedure, shortened: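 Read-out is PTEN transcript level by multiplexed TaqMan qRT-PCR after 48 h chemical treatment of human HepaRG cultures in serum-free induction medium. Concentrations spanned 100 uM downward in half-log steps, 0.5% DMSO throughout; activity fitted in both directions against vehicle.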

[7] = read-out: solute carrier (SLC22A1), SLC22A1 (gene 6580); experiment: LTEA_HepaRG_SLC22A1: Life Technologies and Expression Analysis (LTEA) Assay for solute carrier (SLC22A1) using HepaRG (AID 2283524);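 for AC50: differentiated human HepaRG liver cells in serum-free induction medium; TaqMan qRT-PCR normalized to ACTB GAPDH and POLR2A housekeeping genes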
Procedure, shortened: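 HepaRG (human liver line), 48 h dosing in serum-free induction medium; 8 conc., half-log down from 100 uM, 0.5% DMSO vehicle, duplicates. Endpoint: SLC22A1 mRNA, qRT-PCR, housekeeping-normalized; gain/loss fit vs DMSO.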

[8] = read-out: Pyruvate Dehydrogenase Kinase 4 (PDK4), PDK4 (gene 5166); experiment: LTEA_HepaRG_PDK4: Life Technologies and Expression Analysis (LTEA) Assay for Pyruvate Dehydrogenase Kinase 4 (PDK4) using HepaRG (AID 2283525)
Procedure, shortened: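 In this multiplexed human HepaRG expression assay, cells are treated 48 h with test chemicals across an eight-point range starting at 100 uM. PDK4 mRNA changes, normalized to ACTB/GAPDH/POLR2A, are fitted in both directions relative to vehicle.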

[9] = read-out: NAD(P)H dehydrogenase [quinone] 1 (NQO1), NQO1 (gene 1728); experiment: LTEA_HepaRG_NQO1: Life Technologies and Expression Analysis (LTEA) Assay for NAD(P)H dehydrogenase [quinone] 1 (NQO1) using HepaRG (AID 2283526)
Procedure, shortened: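 HepaRG, 48 h post-plating → serum-free induction medium → test chemical 48 h (duplicate, 100 uM top, half-log x8, 0.5% DMSO) → RNA isolation → qRT-PCR, ACTB/GAPDH/POLR2A normalization; bidirectional curve fit vs DMSO baseline.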

[10] = read-out: Nuclear factor erythroid 2-related factor 2 (Homo sapiens) (UniProt Q16236); experiment: LTEA_HepaRG_NFE2L2: Life Technologies and Expression Analysis (LTEA) Assay for Nuclear factor erythroid 2-related factor 2 (NFE2L2) Transcription Factor using HepaRG (AID 2283527)
Procedure, shortened: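 Transcript level of NFE2L2 is the read-out, measured by microfluidic TaqMan qRT-PCR and normalized to three housekeeping genes. Human HepaRG cultures received test chemical for 48 h at up to 100 uM in half-log steps. Gain or loss of signal is fitted relative to 0.5% DMSO.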

[11] = read-out: succinate dehydrogenase complex iron sulfur subunit B (SDHB), SDHB (gene 6390); experiment: LTEA_HepaRG_SDHB: Life Technologies and Expression Analysis (LTEA) Assay for succinate dehydrogenase complex iron sulfur subunit B (SDHB) using HepaRG (AID 2283528)
Procedure, shortened: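 HepaRG cells (~100,000/well, plated 48 h) exposed in duplicate for 48 h in serum-free induction medium to 8-point half-log series from 100 uM in 0.5% DMSO; mRNA by qRT-PCR normalised to ACTB, GAPDH, POLR2A; bidirectional fit versus DMSO.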

[12] = read-out: Signal transducer and activator of transcription 3 (Homo sapiens) (UniProt P40763); experiment: LTEA_HepaRG_STAT3: Life Technologies and Expression Analysis (LTEA) Assay for Signal transducer and activator of transcription (STAT3) using HepaRG (AID 2283529)
Procedure, shortened: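 Read-out is STAT3 mRNA level by qRT-PCR, normalized to three housekeeping genes, in human HepaRG liver cells treated for 48 h. Concentrations ran from 100 uM downward in half-log steps; curves were fitted for gain or loss relative to 0.5% DMSO.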

[13] = read-out: solute carrier (SLCO1B1), SLCO1B1 (gene 10599); experiment: LTEA_HepaRG_SLCO1B1: Life Technologies and Expression Analysis (LTEA) Assay for solute carrier (SLCO1B1) using HepaRG (AID 2283530)
Procedure, shortened: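 Human HepaRG cultures treated for 48 h with an eight-concentration half-log series topping at 100 uM; SLCO1B1 measured by qRT-PCR and fitted bidirectionally relative to DMSO.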

[14] = read-out: sulfotransferase 2A1 (SULT2A1), SULT2A1 (gene 6822); experiment: LTEA_HepaRG_SULT2A1: Life Technologies and Expression Analysis (LTEA) Assay for sulfotransferase 2A1 (SULT2A1) using HepaRG (AID 2283531)
Procedure, shortened: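 Gene-expression endpoint in a human liver cell line: SULT2A1 mRNA change after 48 h chemical treatment, curves fitted in both directions relative to 0.5% DMSO vehicle. Concentrations spanned eight half-log steps from 100 uM.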

[15] = read-out: Transforming Growth Factor (TGFA), TGFA (gene 7039); experiment: LTEA_HepaRG_TGFA: Life Technologies and Expression Analysis (LTEA) Assay for Transforming Growth Factor (TGFA) using HepaRG (AID 2283532)
Procedure, shortened: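 HepaRG (human liver line), 48 h exposure, 8 conc. half-log down from 100 uM, 0.5% DMSO vehicle, duplicates; serum-free induction medium. TGFA mRNA by TaqMan qRT-PCR, ACTB/GAPDH/POLR2A normalization; gain/loss fit vs DMSO.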

[16] = read-out: Transforming Growth Factor (TGFB1), TGFB1 (gene 7040); experiment: LTEA_HepaRG_TGFB1: Life Technologies and Expression Analysis (LTEA) Assay for Transforming Growth Factor (TGFB1) Transporter using HepaRG (AID 2283533)
Procedure, shortened: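 Eight-point concentration-response (max 100 uM, half-log) in HepaRG under serum-free induction conditions, 48 h. TGFB1 mRNA by qRT-PCR, housekeeping-normalized.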

[17] = read-out: Tumor necrosis factor receptor 1 (TNFRSF1A), TNFRSF1A (gene 7132); experiment: LTEA_HepaRG_TNFRSF1A: Life Technologies and Expression Analysis (LTEA) Assay for Tumor necrosis factor receptor 1 (TNFRSF1A) using HepaRG (AID 2283535)
Procedure, shortened: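 Assay uses 48 h chemical treatment of differentiated HepaRG monolayers, tested in duplicate at eight concentrations from 100 uM downward in 0.5% DMSO. mRNA is normalized to ACTB, GAPDH and POLR2A, with induction or suppression fitted relative to vehicle.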

TIMP1, TIMP1 (gene 7076) = experiment: LTEA_HepaRG_TIMP1: Life Technologies and Expression Analysis (LTEA) Assay for TIMP1 using HepaRG (AID 2283534);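 note: TaqMan qRT-PCR signal normalized to ACTB GAPDH and POLR2A housekeeping genes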
Procedure, shortened: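 TIMP1 induction or repression in HepaRG cells after 48 h chemical exposure (eight concentrations, highest 100 uM), assessed by normalized qRT-PCR with bidirectional fitting to DMSO controls.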

Measured: AC50

Chain of Nuclear factor erythroid 2-related factor 2 (Homo sapiens) (Q16236 whole entry, looked up): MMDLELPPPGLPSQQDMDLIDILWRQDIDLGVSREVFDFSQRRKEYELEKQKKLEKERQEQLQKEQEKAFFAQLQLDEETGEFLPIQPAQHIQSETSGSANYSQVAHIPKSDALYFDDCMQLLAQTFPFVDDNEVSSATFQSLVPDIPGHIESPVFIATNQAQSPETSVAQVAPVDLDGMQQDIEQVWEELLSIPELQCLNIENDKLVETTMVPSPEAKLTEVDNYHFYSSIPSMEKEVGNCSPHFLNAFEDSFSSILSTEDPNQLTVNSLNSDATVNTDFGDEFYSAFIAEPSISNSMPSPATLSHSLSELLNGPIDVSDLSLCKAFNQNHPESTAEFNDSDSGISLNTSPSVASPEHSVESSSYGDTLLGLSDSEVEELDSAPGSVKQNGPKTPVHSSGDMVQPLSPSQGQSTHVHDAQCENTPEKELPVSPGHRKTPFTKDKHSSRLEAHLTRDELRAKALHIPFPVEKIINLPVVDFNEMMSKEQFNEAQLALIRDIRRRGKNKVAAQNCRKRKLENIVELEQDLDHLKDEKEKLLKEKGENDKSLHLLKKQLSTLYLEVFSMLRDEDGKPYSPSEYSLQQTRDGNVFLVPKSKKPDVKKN
Chain of Signal transducer and activator of transcription 3 (Homo sapiens) (P40763 whole entry, looked up): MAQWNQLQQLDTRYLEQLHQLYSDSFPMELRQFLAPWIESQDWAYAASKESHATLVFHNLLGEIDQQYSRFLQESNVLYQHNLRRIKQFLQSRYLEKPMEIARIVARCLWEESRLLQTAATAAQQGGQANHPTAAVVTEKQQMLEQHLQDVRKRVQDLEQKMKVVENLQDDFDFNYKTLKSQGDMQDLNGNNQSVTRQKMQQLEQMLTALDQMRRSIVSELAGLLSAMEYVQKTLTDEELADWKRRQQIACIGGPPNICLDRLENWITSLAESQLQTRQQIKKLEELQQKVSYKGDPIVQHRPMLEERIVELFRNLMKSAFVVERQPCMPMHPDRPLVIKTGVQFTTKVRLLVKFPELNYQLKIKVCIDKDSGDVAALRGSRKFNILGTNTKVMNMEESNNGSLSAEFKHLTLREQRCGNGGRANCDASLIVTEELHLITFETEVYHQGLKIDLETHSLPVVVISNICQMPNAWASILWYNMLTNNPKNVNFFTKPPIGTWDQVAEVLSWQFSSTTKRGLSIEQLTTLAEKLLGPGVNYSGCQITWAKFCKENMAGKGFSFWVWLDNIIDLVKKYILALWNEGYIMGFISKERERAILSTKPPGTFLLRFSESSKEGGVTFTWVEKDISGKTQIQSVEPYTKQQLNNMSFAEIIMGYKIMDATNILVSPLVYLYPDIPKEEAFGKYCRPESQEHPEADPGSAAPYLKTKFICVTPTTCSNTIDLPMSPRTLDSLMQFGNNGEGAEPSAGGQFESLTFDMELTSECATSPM

Cc1nn(C)c(Oc2ccccc2)c1C=NOCc1ccc(C(=O)OC(C)(C)C)cc1
inactive: [6] | [8] | [9] | [11] | [12] | [17]
active: [1] 11.2 µM | [2] 30.3 µM | [3] 50 µM | MYC, MYC (gene 4609) 8.62 µM | [4] 34.4 µM | [5] 1.15 µM | [7] 12.3 µM | [10] 33 µM | [13] 23.2 µM | [14] 42.4 µM | [15] 12.2 µM | [16] 63.2 µM

CCNc1nc(N)nc(Cl)n1
not listed: TIMP1, TIMP1 (gene 7076)
inactive: all other assays above

C[C@]12CC[C@@H]3c4ccc(O)cc4C[C@@H](CCCCCCCCCS(=O)CCCC(F)(F)C(F)(F)F)[C@H]3[C@@H]1CC[C@@H]2O (stereo partly drawn)
inactive: [1] | [6] | [10] | [12]
active: [2] 28.7 µM | [3] 0.116 µM | MYC, MYC (gene 4609) 0.0578 µM | [4] 0.084 µM | [5] 5.19 µM | [7] 14.5 µM | [8] 12.7 µM | [9] 0.0555 µM | [11] 11.6 µM | [13] 25 µM | [14] 24.9 µM | [15] 0.0998 µM | [16] 0.121 µM | [17] 0.0802 µM

CCCCC(CC)CN1C(=O)C2C3C=CC(C3)C2C1=O (stereo not drawn)
active: [1] 58.4 µM | [5] 1.98 µM | [7] 78.3 µM | [8] 81.3 µM | [14] 86.1 µM | [16] 78.8 µM
not listed: TIMP1, TIMP1 (gene 7076)
inactive: all other assays above

c1ccc2[nH]c(-c3cscn3)nc2c1
active: MYC, MYC (gene 4609) 40 µM | [5] 26.6 µM | [8] 15.8 µM | [10] 50 µM
not listed: [16]
inactive: all other assays above

CSC(=O)c1cccc2nnsc12
not listed: TIMP1, TIMP1 (gene 7076)
inactive: all other assays above
